About 2,000 (36%) of roughly 5,500 compounds were called active. Not shown: some 18% with an inconclusive outcome. Rule as the data show it: active = normalized growth mostly below about 0.91 (no sharp cut-off); inconclusive = no clear call, values can overlap the other calls; inactive = mostly above about 0.92. Some of the results follow.
Experiment: chemical genetic growth profiling, strain panel (AID 1159580);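 also: tested at 20 µM; growth read once vehicle control cultures reached saturation at 30 °C; 1 = growth at the plate median or of vehicle wells; lower values mean less growth of the strain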
Conditions: growth OD

Measured: normalized growth

CCc1nc(N)nc(N)c1-c1ccc(Cl)cc1
inactive: S. cerevisiae deletion strains, locus YJR075W, strain HOC1, hits give low values 0.978 | S. cerevisiae deletion strains, locus YKL009W, strain mrt4, hits give low values 1.01 | S. cerevisiae deletion strains, locus YKL068W, hits give low values 1 | S. cerevisiae deletion strains, locus YKL085W, strain MDH1 (second series), hits give low values 1 | S. cerevisiae deletion strains, locus YKL085W, strain MDH1, hits give low values 1 | S. cerevisiae deletion strains, locus YKL160W, strain elf1, hits give low values 0.948 | S. cerevisiae deletion strains, locus YKL190W, strain CNB1, hits give low values 1.01 | S. cerevisiae deletion strains, locus YKR001C, strain vps1, hits give low values 0.985 | S. cerevisiae deletion strains, locus YKR091W, strain srl3, hits give low values 0.977 | S. cerevisiae deletion strains, locus YLL001W, strain dnm1, hits give low values 0.942 | S. cerevisiae deletion strains, locus YLL026W, hits give low values 0.992 | S. cerevisiae deletion strains, locus YLL041C, strain sdh2, hits give low values 0.972 | S. cerevisiae deletion strains, locus YLR027C, strain aat2, hits give low values 0.984 | S. cerevisiae deletion strains, locus YLR039C, strain RIC1, hits give low values 1.09 | S. cerevisiae deletion strains, locus YLR058C, strain SHM2, hits give low values 1.01 | S. cerevisiae deletion strains, locus YLR102C, strain apc9, hits give low values 1 | S. cerevisiae deletion strains, locus YLR113W, strain HOG1, hits give low values 1.04 | S. cerevisiae deletion strains, locus YLR221C, strain rsa3, hits give low values 1 | S. cerevisiae deletion strains, locus YLR258W, strain gsy2, hits give low values 0.98 | S. cerevisiae deletion strains, locus YLR262C, strain YPT6 (second series), hits give low values 0.958 | S. cerevisiae deletion strains, locus YLR262C, strain YPT6, hits give low values 1.15 | S. cerevisiae deletion strains, locus YLR268W, strain sec22, hits give low values 0.968 | S. cerevisiae deletion strains, locus YLR320W, strain mms22, hits give low values 0.99 | S. cerevisiae deletion strains, locus YLR330W, strain CHS5, hits give low values 1.01 | S. cerevisiae deletion strains, locus YLR342W, strain FKS1 (second series), hits give low values 0.952 | S. cerevisiae deletion strains, locus YLR342W, strain FKS1, hits give low values 0.989 | S. cerevisiae deletion strains, locus YLR357W, strain rsc2, hits give low values 0.96 | S. cerevisiae deletion strains, locus YLR370C, strain arc18, hits give low values 0.972 | S. cerevisiae deletion strains, locus YLR371W, strain rom2, hits give low values 1.01 | S. cerevisiae deletion strains, locus YLR384C, strain iki3, hits give low values 0.964 | S. cerevisiae deletion strains, locus YLR418C, strain cdc73, hits give low values 0.939 | S. cerevisiae deletion strains, locus YML016C, strain PPZ1, hits give low values 0.999 | S. cerevisiae deletion strains, locus YML032C, strain rad52, hits give low values 0.952 | S. cerevisiae deletion strains, locus YML120C, strain ndi1, hits give low values 0.963 | S. cerevisiae deletion strains, locus YML124C, strain tub3, hits give low values 1 | S. cerevisiae deletion strains, locus YMR058W, strain fet3, hits give low values 0.988 | S. cerevisiae deletion strains, locus YMR078C, strain ctf18, hits give low values 0.998 | S. cerevisiae deletion strains, locus YMR125W, strain sto1, hits give low values 0.932 | S. cerevisiae deletion strains, locus YMR129W, hits give low values 0.976 | S. cerevisiae deletion strains, locus YMR205C, strain PFK2, hits give low values 0.956 | S. cerevisiae deletion strains, locus YMR223W, strain ubp8, hits give low values 0.996 | S. cerevisiae deletion strains, locus YMR231W, strain pep5, hits give low values 0.974 | S. cerevisiae deletion strains, locus YMR263W, strain SAP30, hits give low values 1.01 | S. cerevisiae deletion strains, locus YMR307W, strain GAS1, hits give low values 0.916 | S. cerevisiae deletion strains, locus YNL067W, strain RPL9B, hits give low values 0.999 | S. cerevisiae deletion strains, locus YNL071W, strain lat1, hits give low values 0.976 | S. cerevisiae deletion strains, locus YNL128W, strain TEP1, hits give low values 1.02 | S. cerevisiae deletion strains, locus YNL153C, strain GIM3, hits give low values 1.01 | S. cerevisiae deletion strains, locus YNL183C, strain NPR1, hits give low values 0.998 | S. cerevisiae deletion strains, locus YNL209W, strain ssb2, hits give low values 0.979 | S. cerevisiae deletion strains, locus YNL233W, strain BNI4, hits give low values 0.991 | S. cerevisiae deletion strains, locus YNL248C, strain rpa49, hits give low values 0.966 | S. cerevisiae deletion strains, locus YNL250W, strain rad50, hits give low values 1 | S. cerevisiae deletion strains, locus YNL271C, strain bni1, hits give low values 0.998 | S. cerevisiae deletion strains, locus YNL298W, strain CLA4, hits give low values 1 | S. cerevisiae deletion strains, locus YNL307C, strain MCK1, hits give low values 0.972 | S. cerevisiae deletion strains, locus YNL322C, strain KRE1 (second series), hits give low values 0.975 | S. cerevisiae deletion strains, locus YNL322C, strain KRE1, hits give low values 0.967 | S. cerevisiae deletion strains, locus YNR049C, strain mso1, hits give low values 0.968 | S. cerevisiae deletion strains, locus YNR052C, strain pop2, hits give low values 0.931 | S. cerevisiae deletion strains, locus YOL006C, strain TOP1, hits give low values 1.03 | S. cerevisiae deletion strains, locus YOL012C, strain htz1 0.833 | S. cerevisiae deletion strains, locus YOL147C, strain pex11, hits give low values 0.995 | S. cerevisiae deletion strains, locus YOR001W, strain rrp6, hits give low values 0.938 | S. cerevisiae deletion strains, locus YOR061W, strain CKA2, hits give low values 1.01 | S. cerevisiae deletion strains, locus YOR069W, strain VPS5, hits give low values 1 | S. cerevisiae deletion strains, locus YOR070C, strain gyp1, hits give low values 0.998 | S. cerevisiae deletion strains, locus YOR080W, strain dia2, hits give low values 0.951 | S. cerevisiae deletion strains, locus YOR083W, strain WHI5, hits give low values 0.936 | S. cerevisiae deletion strains, locus YOR106W, strain vam3, hits give low values 0.946 | S. cerevisiae deletion strains, locus YOR136W, strain idh2, hits give low values 1.01 | S. cerevisiae deletion strains, locus YOR144C, strain elg1, hits give low values 1.01 | S. cerevisiae deletion strains, locus YOR184W, strain ser1, hits give low values 0.979 | S. cerevisiae deletion strains, locus YOR231W, strain MKK1, hits give low values 1.02 | S. cerevisiae deletion strains, locus YOR265W, strain rbl2, hits give low values 0.976 | S. cerevisiae deletion strains, locus YOR270C, strain vph1, hits give low values 0.932 | S. cerevisiae deletion strains, locus YOR290C, strain snf2, hits give low values 0.896 | S. cerevisiae deletion strains, locus YOR316C, strain cot1, hits give low values 1 | S. cerevisiae deletion strains, locus YPL051W, strain arl3, hits give low values 0.981 | S. cerevisiae deletion strains, locus YPL055C, strain LGE1, hits give low values 1 | S. cerevisiae deletion strains, locus YPL078C, strain atp4, hits give low values 0.959 | S. cerevisiae deletion strains, locus YPL106C, strain sse1, hits give low values 0.956 | S. cerevisiae deletion strains, locus YPL240C, strain hsp82, hits give low values 0.98 | S. cerevisiae deletion strains, locus YPL241C, strain CIN2, hits give low values 1.01 | S. cerevisiae deletion strains, locus YPL256C, strain CLN2, hits give low values 1.09 | S. cerevisiae deletion strains, locus YPR119W, strain clb2, hits give low values 1 | S. cerevisiae deletion strains, locus YPR141C, strain kar3, hits give low values 1 | S. cerevisiae deletion strains, locus YPR163C, strain tif3, hits give low values 0.996 | S. cerevisiae deletion strains, locus YPR167C, strain met16, hits give low values 1.01 | S. cerevisiae deletion strains, strain wtn01, hits give low values 0.975 | S. cerevisiae strains, strain wild type, hits give low values 1
active: S. cerevisiae deletion strains, locus YKR026C, strain gcn3, hits give low values 1.2 [resistant]
